About 2,000 (36%) of roughly 5,500 compounds were called active. Roughly 18% stayed inconclusive and do not appear here. Rule as the data show it: active = normalized growth mostly below about 0.91 (no sharp cut-off); inconclusive = no clear call, values can overlap the other calls; inactive = mostly above about 0.92. This is one part of the list.
Assay: chemical genetic growth profiling, strain panel (AID 1159580);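 also: tested at 20 µM; growth read once vehicle control cultures reached saturation at 30 °C; 1 = growth at the plate median or of vehicle wells; lower values mean less growth of the strain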
Details: growth OD
[1] = S. cerevisiae deletion strains, locus YAL013W, strain DEP1, hits give low values
[2] = S. cerevisiae deletion strains, locus YBR229C, strain ROT2, hits give low values
[3] = S. cerevisiae deletion strains, locus YCL061C, strain MRC1, hits give low values
[4] = S. cerevisiae deletion strains, locus YDL101C, strain DUN1, hits give low values
[5] = S. cerevisiae deletion strains, locus YDR150W, strain NUM1, hits give low values
[6] = S. cerevisiae deletion strains, locus YEL061C, strain CIN8, hits give low values
[7] = S. cerevisiae deletion strains, locus YGR078C, strain PAC10, hits give low values
[8] = S. cerevisiae deletion strains, locus YHR030C, strain SLT2, hits give low values
[9] = S. cerevisiae deletion strains, locus YHR087W, strain rtc3, hits give low values
[10] = S. cerevisiae deletion strains, locus YJR043C, strain POL32, hits give low values
[11] = S. cerevisiae deletion strains, locus YJR075W, strain HOC1, hits give low values
[12] = S. cerevisiae deletion strains, locus YLR039C, strain RIC1, hits give low values
[13] = S. cerevisiae deletion strains, locus YLR058C, strain SHM2 (second series), hits give low values
[14] = S. cerevisiae deletion strains, locus YLR085C, strain ARP6, hits give low values
[15] = S. cerevisiae deletion strains, locus YLR262C, strain YPT6, hits give low values
[16] = S. cerevisiae deletion strains, locus YML094W, strain GIM5, hits give low values
[17] = S. cerevisiae deletion strains, locus YMR219W, strain ESC1, hits give low values
[18] = S. cerevisiae deletion strains, locus YMR263W, strain SAP30, hits give low values
[19] = S. cerevisiae deletion strains, locus YMR307W, strain GAS1, hits give low values
[20] = S. cerevisiae deletion strains, locus YNL153C, strain GIM3, hits give low values
[21] = S. cerevisiae deletion strains, locus YNL298W, strain CLA4 (second series), hits give low values
[22] = S. cerevisiae deletion strains, locus YNL322C, strain KRE1, hits give low values
[23] = S. cerevisiae deletion strains, locus YNR030W, strain Alg12, hits give low values
[24] = S. cerevisiae deletion strains, locus YPL055C, strain LGE1, hits give low values
[25] = S. cerevisiae deletion strains, locus YPL241C, strain CIN2, hits give low values
[26] = S. cerevisiae deletion strains, locus YPR135W, strain CTF4, hits give low values
[27] = S. cerevisiae strains, strain wild type, hits give low values
[28] = S. cerevisiae deletion strains, locus YHR079C, strain IRE1, hits give low values
[29] = S. cerevisiae deletion strains, locus YJL095W, strain BCK1, hits give low values
[30] = S. cerevisiae deletion strains, locus YJR066W, strain TOR1, hits give low values
[31] = S. cerevisiae deletion strains, locus YLR113W, strain HOG1, hits give low values
[32] = S. cerevisiae deletion strains, locus YNL183C, strain NPR1, hits give low values
[33] = S. cerevisiae deletion strains, locus YOR231W, strain MKK1, hits give low values
[34] = S. cerevisiae deletion strains, locus YPL256C, strain CLN2, hits give low values

Measured: normalized growth

Cc1cc(=O)n2[nH]cc(C#N)c2n1
inactive: [1] 1 | [2] 1 | [3] 1.02 | [4] 1.01 | [5] 1.04 | [6] 0.999 | [7] 1.01 | [8] 1.09 | [9] 1.01 | [10] 1.02 | [11] 0.995 | S. cerevisiae deletion strains, locus YKL190W, strain CNB1, hits give low values 0.981 | [12] 1.01 | [13] 1 | [14] 1 | [15] 1.04 | [16] 0.995 | [17] 0.994 | [18] 1.04 | [19] 0.968 | [20] 1.02 | [21] 1.01 | [22] 1 | [23] 1.01 | [24] 1.06 | [25] 0.99 | [26] 1.09 | [27] 0.993

CSC(=CC(=O)c1ccc(Cl)cc1)SC
active: [1] 0.884 | [2] 0.867 | [3] 0.848 | [4] 0.836 | S. cerevisiae deletion strains, locus YDL134C, strain PPH21, hits give low values 0.747 | [6] 0.74 | [7] 0.872 | S. cerevisiae deletion strains, locus YGR229C, strain SMI1, hits give low values 0.884 | [8] 0.218 | [9] 0.829 | S. cerevisiae deletion strains, locus YJL187C, strain SWE1, hits give low values 0.869 | [10] 0.874 | [11] 0.828 | [12] 0.421 | [13] 0.836 | [14] 0.394 | [15] 0.431 | [16] 0.79 | [17] 0.889 | [18] 0.874 | [19] 0.286 | S. cerevisiae deletion strains, locus YNL128W, strain TEP1, hits give low values 0.888 | [20] 0.879 | [21] 0.645 | [22] 0.895 | [23] 0.765 | [24] 0.771 | [25] 0.685 | [26] 0.352 | [27] 0.811
inactive: [5] 0.888

COC1=C(O)C(=O)c2c(cc3oc(C(C)=O)c(O)c3c2O)C1=O
inactive: [8] 0.986 | [28] 1.01 | [29] 1.03 | [30] 0.957 | [31] 1.04 | [32] 0.973 | [33] 0.999 | [34] 0.973

Cc1csc(NC(=O)Nc2ccc(C(F)(F)F)cc2)c1
inactive: S. cerevisiae deletion strains, locus YAR019C, strain CDC15, hits give low values 0.971 | S. cerevisiae deletion strains, locus YBL105C, strain PKC1, hits give low values 0.98 | S. cerevisiae deletion strains, locus YBR135W, strain CKS1, hits give low values 0.963 | S. cerevisiae deletion strains, locus YBR136W, strain MEC1, hits give low values 0.98 | S. cerevisiae deletion strains, locus YBR160W, strain CDC28, hits give low values 0.975 | S. cerevisiae deletion strains, locus YDL017W, strain CDC7, hits give low values 0.977 | S. cerevisiae deletion strains, locus YDL028C, strain MPS1, hits give low values 0.981 | [4] 1.02 | S. cerevisiae deletion strains, locus YDL108W, strain KIN28, hits give low values 0.973 | S. cerevisiae deletion strains, locus YDL132W, strain cdc53, hits give low values 0.97 | S. cerevisiae deletion strains, locus YDL214C, strain PRR2, hits give low values 0.783 | S. cerevisiae deletion strains, locus YDR052C, strain DBF4, hits give low values 0.989 | S. cerevisiae deletion strains, locus YDR054C, strain cdc34, hits give low values 0.95 | S. cerevisiae deletion strains, locus YDR226W, strain ADK1, hits give low values 0.975 | S. cerevisiae deletion strains, locus YDR477W, strain SNF1, hits give low values 0.804 | S. cerevisiae deletion strains, locus YER123W, strain YCK3, hits give low values 0.735 | S. cerevisiae deletion strains, locus YER133W, strain GLC7, hits give low values 0.848 | S. cerevisiae deletion strains, locus YFL009W, strain cdc4, hits give low values 0.97 | S. cerevisiae deletion strains, locus YFL029C, strain CAK1, hits give low values 0.958 | S. cerevisiae deletion strains, locus YFR003C, strain YPI1, hits give low values 0.972 | S. cerevisiae deletion strains, locus YFR019W, strain FAB1, hits give low values 0.801 | S. cerevisiae deletion strains, locus YFR028C, strain CDC14, hits give low values 0.951 | S. cerevisiae deletion strains, locus YGR040W, strain KSS1, hits give low values 0.848 | S. cerevisiae deletion strains, locus YGR052W, strain FMP48, hits give low values 0.946 | S. cerevisiae deletion strains, locus YGR092W, strain DBF2, hits give low values 0.781 | [8] 0.891 | [28] 0.876 | S. cerevisiae deletion strains, locus YHR082C, strain KSP1, hits give low values 0.893 | S. cerevisiae deletion strains, locus YIL147C, strain SLN1, hits give low values 0.978 | [29] 0.896 | S. cerevisiae deletion strains, locus YJL128C, strain PBS2, hits give low values 0.932 | S. cerevisiae deletion strains, locus YJL157C, strain FAR1, hits give low values 0.718 | S. cerevisiae deletion strains, locus YJR016C, strain ILV3, hits give low values 0.978 | S. cerevisiae deletion strains, locus YJR066W, strain TOR1 (second series), hits give low values 0.848 | [30] 0.935 | S. cerevisiae deletion strains, locus YKL048C, strain ELM1, hits give low values 0.928 | S. cerevisiae deletion strains, locus YKL067W, strain YNK1, hits give low values 0.805 | S. cerevisiae deletion strains, locus YKL101W, strain HSL1, hits give low values 0.821 | S. cerevisiae deletion strains, locus YKL193C, strain SDS22, hits give low values 0.969 | S. cerevisiae deletion strains, locus YKL203C, strain TOR2, hits give low values 0.907 | S. cerevisiae deletion strains, locus YLR403W, strain SFP1, hits give low values 0.704 | S. cerevisiae deletion strains, locus YML070W, strain DAK1, hits give low values 0.755 | S. cerevisiae deletion strains, locus YMR001C, strain CDC5, hits give low values 0.966 | S. cerevisiae deletion strains, locus YMR205C, strain PFK2 (second series), hits give low values 0.832 | S. cerevisiae deletion strains, locus YMR277W, strain FCP1, hits give low values 0.965 | S. cerevisiae deletion strains, locus YNL006W, strain LST8, hits give low values 0.99 | S. cerevisiae deletion strains, locus YNL020C, strain ARK1, hits give low values 0.753 | S. cerevisiae deletion strains, locus YNL161W, strain CBK1, hits give low values 0.982 | [32] 0.878 | S. cerevisiae deletion strains, locus YNL207W, strain RIO2, hits give low values 0.965 | S. cerevisiae deletion strains, locus YNL222W, strain SSU72, hits give low values 0.967 | S. cerevisiae deletion strains, locus YNL307C, strain MCK1 (second series), hits give low values 0.708 | S. cerevisiae deletion strains, locus YOL078W, strain AVO1, hits give low values 0.964 | S. cerevisiae deletion strains, locus YOL136C, strain PFK27, hits give low values 0.739 | S. cerevisiae deletion strains, locus YOR061W, strain CKA2, hits give low values 0.714 | S. cerevisiae deletion strains, locus YOR119C, strain RIO1, hits give low values 0.928 | [33] 0.864 | S. cerevisiae deletion strains, locus YOR329C, strain SCD5, hits give low values 0.978 | S. cerevisiae deletion strains, locus YPL031C, strain PHO85, hits give low values 0.773 | S. cerevisiae deletion strains, locus YPL153C, strain RAD53, hits give low values 0.868 | S. cerevisiae deletion strains, locus YPL204W, strain HRR25, hits give low values 0.902 | S. cerevisiae deletion strains, locus YPL209C, strain IPL1, hits give low values 0.958 | S. cerevisiae deletion strains, locus YPR025C, strain CCL1, hits give low values 0.963 | S. cerevisiae deletion strains, locus YPR106W, strain ISR1, hits give low values 0.971 | S. cerevisiae deletion strains, locus YPR111W, strain DBF20, hits give low values 0.966 | S. cerevisiae deletion strains, strain NNK1, hits give low values 0.971 | S. cerevisiae deletion strains, strain TSCII, hits give low values 0.968
active: S. cerevisiae deletion strains, locus YHR205W, strain SCH9, hits give low values 0.453 | [31] 0.803 | S. cerevisiae deletion strains, locus YLR133W, strain CKI1, hits give low values 0.675 | [34] 0.857

Reference: PubChem BioAssay AID1159580 (chemical genetic matrix, 2015)
